Here are results for 15 molecules from PubChem BioAssay.

“And” between values parts separate entries of the source, which are not always exact repeats. Equal values may be shown once. Some structures have more than one record in an assay (separate samples or runs), and their calls can disagree. The source made the active and inactive calls.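 How the source made its calls, unless noted: active means normalized viability below 100% at a tested concentration; inactive means the rest.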

Test [1] is described as follows: phospholipid biosynthesis inhibitors in animal cells, primary screen, cell-based, LOPAC library, screen 4 (AID 1347384; call rule not given here). The conditions noted are these: phospholipid biosynthesis inhibition screen, at 10 µM.
The nature of test [2]: modifiers of HSF1 nuclear foci, imaging, Selleck Cancer Library (AID 1347162; in the data active means plate-normalised HSF1 focus index below about 0.46). The conditions noted are these: human cells, at 10 µM; SSMD: measured here: HSF1 foci SSMD mean; cell count: measured here: cell number; plate-normalised HSF1 focus index: stronger effect = lower value.
Test [3] is described as follows: liver-stage malaria parasite growth inhibition, primary screen, cell-based, HepG2, luciferase luminescence, HepG2 viability (AID 624349; in the data active means parasite load remaining mostly below about 12%, no sharp cut-off; inactive means mostly above about 10%;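 further: 100% = mean of DMSO negative control wells on the same plate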). The conditions noted are these: P. berghei liver stage in HepG2, luciferase luminescence, concentration not given here; parasite load remaining: stronger effect = lower value; viability: measured here: HepG2 viability without parasites.
Test [4] can be described thus: ovarian cancer cell viability with rucaparib, profiling panel, oncology-focused library, rucaparib conditional (AID 1508598). As to conditions: patient-derived ovarian cancer cells, CellTiter-Glo viability, 144 h, stronger effect = lower value. Background: ATP-based viability assays read luminescence as a measure of living cells.

As to `O.O.[NH2-].[NH2-].[NH2-].[NH2-].[NH2-].[NH2-].[NH2-].[NH2-].[NH2-].[NH2-].[NH2-].[NH2-].[NH2-].[NH2-].[Ru+4].[Ru+5].[Ru+5]`, the molecule was called inactive in test [1].
The same measure, in the same setting: to `CC[N+](CC)(CC)CC` belongs “inactive”.
Turning to `CC[C@@H](C(=O)[C@@H](C)[C@@H](O)[C@H](C)[C@@H]1O[C@@H]([C@@H](CC)C(=O)O)CC[C@@H]1C)[C@H]1O[C@]2(C=C[C@@H](O)[C@]3(CC[C@@](C)([C@H]4CC[C@](O)(CC)[C@H](C)O4)O3)O2)[C@H](C)C[C@@H]1C`, in test [2], the SSMD was 4.08, the cell count is 7580 and the plate-normalised HSF1 focus index was 1.26 (inactive).
In the case of `O=c1c2ccccc2[nH]c(=S)n1CCN1CCC(=C(c2ccc(F)cc2)c2ccc(F)cc2)CC1`, in test [3], the parasite load remaining is 40.1% (inactive) and the viability was 100%. Also, in test [2], the SSMD is 4.04, the cell count came out at 6860 and the plate-normalised HSF1 focus index was 1.24 (inactive).
As to `CC1=NN(c2ccc(C(=O)O)cc2)C(=O)/C1=C\c1ccc(-c2cc(C)c(C)cc2[N+](=O)[O-])o1`, in test [2], the SSMD came out at 1.04, the cell count was determined as 6690 and the plate-normalised HSF1 focus index was 1.07 (inactive).
Consider `C[N+]1(C)C2CC(OC(=O)[C@H](CO)c3ccccc3)CC1C1OC12` (stereo partly specified), for which the outcome in test [1] was inactive.
In the case of `COc1c/c(=C2/C=c3ccccc3=N2)[nH]/c1=C\c1[nH]c(C)cc1C`, in test [2], the SSMD was -6.15, the cell count is 7490 and the plate-normalised HSF1 focus index is 0.614 (inactive).
For `O=C(/C=C/c1ccc(O)cc1)CC(=O)/C=C/c1ccc(O)cc1`, the outcome in test [1] was inactive.
On the same count and under the same terms, the same measure for `CCOC(=O)CN1C(=O)c2ccc3c4c(ccc(c24)C1=O)C(=O)N(CC(=O)OCC)C3=O`: “inactive”; for `O=C(O)C1=CS[C@@H]2/C(=C\c3cnc4n3CCOC4)C(=O)N12`: “inactive”; for `Nc1ncnc2c1ncn2[C@@H]1O[C@H](COP(=O)(O)CP(=O)(O)OP(=O)(O)O)[C@H](O)C1O` (stereo partly specified): “inactive”.
Take `CCOc1ncc(S(=O)(=O)N2CCN(CC)CC2)cc1-c1nc2c(CC)n(CCOC)nc2c(=O)[nH]1`: in test [1], the molecule was classed as inactive.
For `CCCCCCCCCCCCCCCCCCOP(=O)(O)OC1CC[N+](C)(C)CC1`, in test [2], the SSMD is -3.23, the cell count turned out to be 7160 and the plate-normalised HSF1 focus index was 0.793 (inactive).
Regarding `CCCCCc1ccc(/C=C/C(=O)Nc2cc(Cl)ccc2C(=O)O)cc1`, in test [1], the outcome was inactive.
For `N#CC[C@@H](C1CCCC1)n1cc(-c2ncnc3[nH]ccc23)cn1`, in test [2], the SSMD came out at 2.05. Further, in test [2], the cell count turned out to be 7030. Also, the plate-normalised HSF1 focus index in test [2] is 1.12 (inactive). Besides, the viability in test [4] (at 0.000305 µM, OCI-C5x cells, with rucaparib 10 µM, 100% = cells with rucaparib alone) was 113% (inactive) and 107% (inactive); in test [4] (at 0.000305 µM, OCI-C5x cells, without rucaparib), 113% (inactive) and 115% (inactive); in test [4] (at 0.000305 µM, OCI-P5x cells, with rucaparib 20 µM, 100% = cells with rucaparib alone), 90.3% (active) and 57.2% (active); in test [4] (at 0.000305 µM, OCI-P5x cells, without rucaparib) it was 67.6% (active) and 15.7% (active); in test [4] (at 0.00122 µM, OCI-C5x cells, with rucaparib 10 µM, 100% = cells with rucaparib alone), 104% (inactive) and 71.4% (active); in test [4] (at 0.00122 µM, OCI-C5x cells, without rucaparib) it was 116% (inactive) and 58.3% (active). Moreover, the viability in test [4] (at 0.00122 µM, OCI-P5x cells, with rucaparib 20 µM, 100% = cells with rucaparib alone) is 75.9% (active) and 50.4% (active); in test [4] (at 0.00122 µM, OCI-P5x cells, without rucaparib) it was 29.2% (active) and 17% (active); in test [4] (at 0.00488 µM, OCI-C5x cells, with rucaparib 10 µM, 100% = cells with rucaparib alone), 115% (inactive) and 102% (inactive); in test [4] (at 0.00488 µM, OCI-C5x cells, without rucaparib), 114% (inactive) and 116% (inactive); in test [4] (at 0.00488 µM, OCI-P5x cells, with rucaparib 20 µM, 100% = cells with rucaparib alone), 107% (inactive) and 105% (inactive); in test [4] (at 0.00488 µM, OCI-P5x cells, without rucaparib), 106% (inactive) and 105% (inactive). In addition, the viability in test [4] (at 0.0195 µM, OCI-C5x cells, with rucaparib 10 µM, 100% = cells with rucaparib alone) was 109% (inactive) and 100% (inactive); in test [4] (at 0.0195 µM, OCI-C5x cells, without rucaparib), 99.4% (active) and 104% (inactive); in test [4] (at 0.0195 µM, OCI-P5x cells, with rucaparib 20 µM, 100% = cells with rucaparib alone), 99.9% (active) and 99.8% (active); in test [4] (at 0.0195 µM, OCI-P5x cells, without rucaparib), 99.4% (active) and 104% (inactive); in test [4] (at 0.0781 µM, OCI-C5x cells, with rucaparib 10 µM, 100% = cells with rucaparib alone) it was 112% (inactive) and 100% (inactive); in test [4] (at 0.0781 µM, OCI-C5x cells, without rucaparib) it was 113% (inactive) and 109% (inactive). Besides, the viability is 100% (inactive) and 96.9% (active) in test [4] (at 0.0781 µM, OCI-P5x cells, with rucaparib 20 µM, 100% = cells with rucaparib alone); 101% (inactive) and 102% (inactive) in test [4] (at 0.0781 µM, OCI-P5x cells, without rucaparib); 105% (inactive) and 98.1% (active) in test [4] (at 0.313 µM, OCI-C5x cells, with rucaparib 10 µM, 100% = cells with rucaparib alone); 106% (inactive) and 111% (inactive) in test [4] (at 0.313 µM, OCI-C5x cells, without rucaparib); 100% (inactive) and 90.7% (active) in test [4] (at 0.313 µM, OCI-P5x cells, with rucaparib 20 µM, 100% = cells with rucaparib alone); 96.4% (active) and 98.4% (active) in test [4] (at 0.313 µM, OCI-P5x cells, without rucaparib). For the same molecule, the viability in test [4] (at 1.25 µM, OCI-C5x cells, with rucaparib 10 µM, 100% = cells with rucaparib alone) is 117% (inactive) and 101% (inactive); in test [4] (at 1.25 µM, OCI-C5x cells, without rucaparib), 108% (inactive) and 109% (inactive); in test [4] (at 1.25 µM, OCI-P5x cells, with rucaparib 20 µM, 100% = cells with rucaparib alone) it was 97.5% (active) and 88.1% (active); in test [4] (at 1.25 µM, OCI-P5x cells, without rucaparib) it was 96% (active) and 91.3% (active); in test [4] (at 5 µM, OCI-C5x cells, with rucaparib 10 µM, 100% = cells with rucaparib alone) it was 133% (inactive) and 122% (inactive); in test [4] (at 5 µM, OCI-C5x cells, without rucaparib) it was 115% (inactive) and 130% (inactive). The viability was 83.7% (active) and 82.4% (active) in test [4] (at 5 µM, OCI-P5x cells, with rucaparib 20 µM, 100% = cells with rucaparib alone); 86.9% (active) and 86.2% (active) in test [4] (at 5 µM, OCI-P5x cells, without rucaparib).

What is called viability is a read-out of living cells in per cent, often relative to untreated cells.
